From ChEMBL document CHEMBL3988442, “University of Dundee, Small-Polar-MMV Screening Library” (2021)
For some of these results: Entries with a potency or affinity are not part of this list.

What was measured:
Set-up in all cases: scale not given: direction of the effect not stated beside the values
[1] = biological target: Protein translocase subunit SecA (Escherichia coli (strain K12)) (UniProt P10408); assay: Assay to Identify E. coli SecA ATPase Inhibitors; format: functional; settings: 30 µM
[2] = biological target: T1, Ubiquitin-activating enzyme e1, putative (Leishmania donovani (strain BPK282A1)) (UniProt E9BSI1); assay: Leishmania donovani Ubiquitin Activating Enzyme (LdE1); format: functional; settings: 30 µM
T1 sequence (whole entry): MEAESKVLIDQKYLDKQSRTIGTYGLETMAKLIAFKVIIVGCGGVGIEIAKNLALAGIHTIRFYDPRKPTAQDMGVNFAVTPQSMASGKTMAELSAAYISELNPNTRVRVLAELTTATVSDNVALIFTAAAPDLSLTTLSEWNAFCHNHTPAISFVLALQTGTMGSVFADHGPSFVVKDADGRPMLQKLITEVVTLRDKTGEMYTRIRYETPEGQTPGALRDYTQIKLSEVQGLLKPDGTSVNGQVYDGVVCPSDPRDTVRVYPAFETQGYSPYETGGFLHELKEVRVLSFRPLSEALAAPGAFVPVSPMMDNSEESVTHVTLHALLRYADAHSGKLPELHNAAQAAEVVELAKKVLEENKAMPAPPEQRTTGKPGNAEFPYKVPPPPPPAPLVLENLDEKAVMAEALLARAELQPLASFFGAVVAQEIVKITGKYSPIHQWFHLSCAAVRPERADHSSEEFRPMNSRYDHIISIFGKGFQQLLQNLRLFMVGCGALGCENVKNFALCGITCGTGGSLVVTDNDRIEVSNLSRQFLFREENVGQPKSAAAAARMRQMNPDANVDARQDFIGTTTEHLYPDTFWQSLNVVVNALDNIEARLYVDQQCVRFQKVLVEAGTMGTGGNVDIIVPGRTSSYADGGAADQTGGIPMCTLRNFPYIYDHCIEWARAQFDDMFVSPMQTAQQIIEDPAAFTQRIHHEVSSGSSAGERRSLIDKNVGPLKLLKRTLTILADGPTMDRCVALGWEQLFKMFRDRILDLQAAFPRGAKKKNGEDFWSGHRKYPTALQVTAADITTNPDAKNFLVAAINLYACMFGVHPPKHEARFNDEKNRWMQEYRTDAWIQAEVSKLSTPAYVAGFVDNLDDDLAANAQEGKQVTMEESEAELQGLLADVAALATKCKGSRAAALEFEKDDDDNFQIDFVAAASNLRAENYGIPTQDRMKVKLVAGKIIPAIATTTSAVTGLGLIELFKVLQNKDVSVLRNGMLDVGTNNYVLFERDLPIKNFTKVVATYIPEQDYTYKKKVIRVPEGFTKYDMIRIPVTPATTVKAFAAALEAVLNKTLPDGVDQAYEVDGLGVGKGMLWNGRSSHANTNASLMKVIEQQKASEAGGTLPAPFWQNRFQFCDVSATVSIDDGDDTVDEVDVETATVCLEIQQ

[3] = biological target: AMP-activated protein kinase, AMPK (Homo sapiens) (UniProt P54646+O43741+P54619+Q9UGJ0+Q9Y478+Q13131+Q9UGI9); assay: AMP-dependent Kinase enzyme assay. An in vitro enzyme assay that detects ADP turnover that is directly proportional to AMPK activity. This uses naive AMPK that is activated during the assay with MK-8722; format: functional; settings: 30 µM
[4] = biological target: Sialic acid-binding Ig-like lectin 9 (Homo sapiens) (UniProt Q9Y336); assay: Hs-Siglec9 ALPHAscreen SOP 20170721; settings: 10 µM
[5] = test system: Trypanosoma cruzi; assay: Trypanosoma cruzi phosphomannomutase and mannose-1-phosphate guanylyltransferase assay; format: functional; settings: 10 µM
[6] = biological target: T2, Arginase-2, mitochondrial (Homo sapiens) (UniProt P78540); assay: in vitro enzyme assay to detect the production of urea directly proportional to the activity of Arginase II; format: functional; settings: 33.3 µM; further: in the data most compounds retested in dose-response had high values
T2 sequence (whole entry): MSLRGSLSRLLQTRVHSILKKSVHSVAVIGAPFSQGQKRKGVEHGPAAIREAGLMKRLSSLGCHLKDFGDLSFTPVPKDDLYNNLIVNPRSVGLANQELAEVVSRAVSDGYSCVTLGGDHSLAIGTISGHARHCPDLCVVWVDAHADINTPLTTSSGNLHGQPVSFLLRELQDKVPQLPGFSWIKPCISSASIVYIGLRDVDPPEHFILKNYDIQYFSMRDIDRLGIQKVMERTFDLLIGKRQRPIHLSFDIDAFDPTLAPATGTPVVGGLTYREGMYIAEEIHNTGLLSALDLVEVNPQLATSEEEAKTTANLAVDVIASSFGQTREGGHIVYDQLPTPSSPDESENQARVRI

[7] = biological target: T3, Proteasome subunit beta (Trypanosoma cruzi) (UniProt O96673); assay: Trypanosoma cruzi proteasome chymotrypsin-like activity (TcProtChymo) assay.; further: in the data most compounds retested in dose-response had high values; format: functional; settings: 9.37 µM
T3 sequence (whole entry): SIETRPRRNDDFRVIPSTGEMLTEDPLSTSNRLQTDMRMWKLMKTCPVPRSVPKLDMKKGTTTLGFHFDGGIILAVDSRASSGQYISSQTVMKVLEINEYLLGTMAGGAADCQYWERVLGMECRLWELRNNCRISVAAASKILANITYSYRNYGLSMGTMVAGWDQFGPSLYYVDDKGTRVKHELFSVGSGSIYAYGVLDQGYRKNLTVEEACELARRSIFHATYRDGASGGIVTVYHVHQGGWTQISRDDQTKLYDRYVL

[8] = species on record: Homo sapiens; assay: To identify inhibition of the IFN signalling (Jak-Stat) pathway via expression of an eGFP reporter gene under the control of an IFN-stimulated response element (ISRE) containing MxA promoter.; format: functional; settings: 30 µM
[9] = biological target: T4, Tyrosyl-tRNA synthetase, putative (Trypanosoma cruzi (strain CL Brener)) (UniProt Q4DSP6); assay: Trypanosoma cruzi tyrosyl tRNA synthetase (TcYRS) _High Tyrosine SOP; format: functional; settings: 30 µM; further: in the data most compounds retested in dose-response had high values
T4 sequence (whole entry): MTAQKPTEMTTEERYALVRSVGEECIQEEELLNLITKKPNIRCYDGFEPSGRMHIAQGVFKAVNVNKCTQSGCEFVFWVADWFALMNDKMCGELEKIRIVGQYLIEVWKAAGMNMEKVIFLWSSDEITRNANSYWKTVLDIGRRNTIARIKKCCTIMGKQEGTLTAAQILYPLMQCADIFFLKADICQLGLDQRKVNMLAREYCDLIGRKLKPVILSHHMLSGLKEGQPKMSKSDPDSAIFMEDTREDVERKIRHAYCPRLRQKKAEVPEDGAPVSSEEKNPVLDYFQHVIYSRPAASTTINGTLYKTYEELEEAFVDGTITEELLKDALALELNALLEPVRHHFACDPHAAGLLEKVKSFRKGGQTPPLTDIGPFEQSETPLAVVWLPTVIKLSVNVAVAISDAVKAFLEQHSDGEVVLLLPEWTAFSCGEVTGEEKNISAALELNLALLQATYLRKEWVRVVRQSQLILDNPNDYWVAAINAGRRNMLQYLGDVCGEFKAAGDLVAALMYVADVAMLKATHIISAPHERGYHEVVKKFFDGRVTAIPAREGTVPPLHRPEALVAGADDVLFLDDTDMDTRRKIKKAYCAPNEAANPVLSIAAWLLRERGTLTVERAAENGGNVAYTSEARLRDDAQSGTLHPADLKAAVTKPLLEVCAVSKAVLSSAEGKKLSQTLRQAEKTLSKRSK

[10] = biological target: T4, Tyrosyl-tRNA synthetase, putative (Trypanosoma cruzi (strain CL Brener)); assay: Trypanosoma cruzi tyrosyl tRNA synthetase (TcYRS) SOP; format: functional; settings: 30 µM
[11] = biological target: Chromo domain-containing protein 1 (Saccharomyces cerevisiae (strain ATCC 204508 / S288c) (Baker's yeast)) (UniProt P32657); assay: ScCHD-1 Enzyme Inhibition Assay; format: functional; settings: 30 µM; further: in the data most compounds retested in dose-response had high values
Sequence of Chromo domain-containing protein 1 (Saccharomyces cerevisiae (strain ATCC 204508 / S288c) (Baker's yeast)) (P32657 whole entry, the tested form may be a part): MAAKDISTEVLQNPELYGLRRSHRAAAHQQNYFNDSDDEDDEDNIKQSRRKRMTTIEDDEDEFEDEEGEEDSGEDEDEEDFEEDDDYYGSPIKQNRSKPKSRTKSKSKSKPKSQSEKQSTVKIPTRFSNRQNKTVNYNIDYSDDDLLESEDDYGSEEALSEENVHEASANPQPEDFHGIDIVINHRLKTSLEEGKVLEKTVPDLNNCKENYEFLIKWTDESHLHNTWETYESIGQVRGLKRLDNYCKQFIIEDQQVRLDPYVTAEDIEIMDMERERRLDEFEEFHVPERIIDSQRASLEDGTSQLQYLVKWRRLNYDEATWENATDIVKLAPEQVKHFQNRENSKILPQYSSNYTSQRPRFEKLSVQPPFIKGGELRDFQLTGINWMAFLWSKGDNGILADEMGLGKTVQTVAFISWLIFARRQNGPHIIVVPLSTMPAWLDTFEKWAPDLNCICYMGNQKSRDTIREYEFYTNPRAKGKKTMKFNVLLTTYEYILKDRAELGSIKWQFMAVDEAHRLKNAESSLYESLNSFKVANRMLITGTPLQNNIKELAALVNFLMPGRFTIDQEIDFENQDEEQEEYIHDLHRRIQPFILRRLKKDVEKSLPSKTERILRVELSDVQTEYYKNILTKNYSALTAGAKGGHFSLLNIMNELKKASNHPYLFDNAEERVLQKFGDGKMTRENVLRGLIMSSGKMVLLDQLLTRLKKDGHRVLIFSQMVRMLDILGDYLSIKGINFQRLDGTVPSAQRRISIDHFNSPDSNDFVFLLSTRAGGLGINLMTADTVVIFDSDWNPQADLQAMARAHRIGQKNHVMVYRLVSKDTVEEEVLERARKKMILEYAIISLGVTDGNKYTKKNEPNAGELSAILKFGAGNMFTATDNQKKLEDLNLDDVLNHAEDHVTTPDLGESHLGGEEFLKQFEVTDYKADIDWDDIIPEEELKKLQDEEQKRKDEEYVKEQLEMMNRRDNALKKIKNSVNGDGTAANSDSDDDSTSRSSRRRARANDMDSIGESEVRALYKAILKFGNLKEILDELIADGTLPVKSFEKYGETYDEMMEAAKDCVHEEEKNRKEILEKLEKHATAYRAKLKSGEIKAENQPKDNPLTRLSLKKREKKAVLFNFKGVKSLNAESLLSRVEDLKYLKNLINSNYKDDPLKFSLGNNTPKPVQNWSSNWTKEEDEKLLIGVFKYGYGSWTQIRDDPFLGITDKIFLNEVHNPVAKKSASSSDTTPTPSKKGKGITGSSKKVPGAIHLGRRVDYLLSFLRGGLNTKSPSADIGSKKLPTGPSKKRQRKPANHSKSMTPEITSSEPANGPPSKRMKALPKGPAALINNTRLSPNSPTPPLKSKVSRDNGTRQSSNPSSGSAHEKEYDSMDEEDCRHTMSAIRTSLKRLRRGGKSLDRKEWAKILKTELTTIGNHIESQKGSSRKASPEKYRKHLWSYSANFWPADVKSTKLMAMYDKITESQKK

Sequence of Sialic acid-binding Ig-like lectin 9 (Homo sapiens) (Q9Y336 whole entry): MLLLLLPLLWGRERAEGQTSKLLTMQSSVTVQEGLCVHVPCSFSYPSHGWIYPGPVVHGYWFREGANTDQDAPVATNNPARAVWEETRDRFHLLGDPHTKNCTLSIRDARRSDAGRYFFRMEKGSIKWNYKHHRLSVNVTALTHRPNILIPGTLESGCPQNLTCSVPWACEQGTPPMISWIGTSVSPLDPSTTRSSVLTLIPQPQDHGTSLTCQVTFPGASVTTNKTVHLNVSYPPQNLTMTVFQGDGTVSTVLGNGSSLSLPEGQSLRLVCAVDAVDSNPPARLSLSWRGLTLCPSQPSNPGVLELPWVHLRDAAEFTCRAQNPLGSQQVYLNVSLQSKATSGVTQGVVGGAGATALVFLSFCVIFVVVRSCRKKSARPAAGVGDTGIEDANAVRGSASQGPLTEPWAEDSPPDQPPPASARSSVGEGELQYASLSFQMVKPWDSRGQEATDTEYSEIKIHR
Sequence of Protein translocase subunit SecA (Escherichia coli (strain K12)) (P10408 whole entry): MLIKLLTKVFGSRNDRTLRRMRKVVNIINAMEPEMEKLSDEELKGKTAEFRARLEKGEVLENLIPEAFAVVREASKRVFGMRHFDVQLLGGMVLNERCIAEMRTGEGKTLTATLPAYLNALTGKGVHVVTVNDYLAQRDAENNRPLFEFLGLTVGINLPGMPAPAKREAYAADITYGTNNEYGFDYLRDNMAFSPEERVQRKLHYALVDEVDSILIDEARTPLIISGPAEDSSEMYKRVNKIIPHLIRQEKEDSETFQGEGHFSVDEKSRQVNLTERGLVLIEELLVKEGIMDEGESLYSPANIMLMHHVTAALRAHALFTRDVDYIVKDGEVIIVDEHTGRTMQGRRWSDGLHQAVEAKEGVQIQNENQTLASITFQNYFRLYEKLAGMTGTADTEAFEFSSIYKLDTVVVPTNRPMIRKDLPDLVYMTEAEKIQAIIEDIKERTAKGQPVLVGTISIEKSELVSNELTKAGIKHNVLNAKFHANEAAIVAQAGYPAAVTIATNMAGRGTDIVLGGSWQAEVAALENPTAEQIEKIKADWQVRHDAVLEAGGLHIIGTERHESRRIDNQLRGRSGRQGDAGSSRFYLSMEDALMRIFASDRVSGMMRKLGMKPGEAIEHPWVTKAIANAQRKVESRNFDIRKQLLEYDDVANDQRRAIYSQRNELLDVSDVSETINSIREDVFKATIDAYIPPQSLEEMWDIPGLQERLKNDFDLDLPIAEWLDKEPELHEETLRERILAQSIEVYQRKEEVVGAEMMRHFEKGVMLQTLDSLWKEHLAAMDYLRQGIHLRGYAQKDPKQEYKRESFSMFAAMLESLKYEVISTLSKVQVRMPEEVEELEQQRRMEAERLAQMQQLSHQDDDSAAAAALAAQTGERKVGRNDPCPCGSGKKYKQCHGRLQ

SMILES	Percent Effect [1] [%]	Percent Effect [2] [%]	Percent Effect [3] [%]	Percent Effect [4] [%]	Percent Effect [5] [%]	Percent Effect [6] [%]	Percent Effect [7] [%]	Percent Effect [8] [%]	Percent Effect [9] [%]	Percent Effect [10] [%]	Percent Effect [11] [%]
CC(C)c1nc2n(n1)CC(NCc1nnnn1C1CC1)CC2 (configuration not stated)	-2.7	32.4	-23.1	6.96	3.87	-15.6	7.39	9.98	4.43	18.5	-10.6
CC(C)c1n[nH]c(C2CN(C(=O)CCCn3cccn3)CCO2)n1 (configuration not stated)	0.0152	-6.94	-4.76	-7.03	-2.43	2.21	11.6	-1.34	-1.05	0	0.954
O=C(CCN1CCOC(Cn2cccn2)C1)NC1CCCC1 (configuration not stated)	-6.8	19	-3.66	-3.31	3.59	0.215	15.4	4.11	8.33	5.06	-15.2
CC(C)(CNC(=O)NCCOc1cccc(F)c1)C(N)=O	-3.85	7.89	1.82	8.76	0.94	2.3	0.167	-5.69	6.37	17.1	-6.58
CCOCC1CN(C(=O)c2cscn2)Cc2nnn(CC3CC3)c21 (configuration not stated)	-0.829	10.8	1.84	-5.91	0.88	4.14	18.4	-1.13	2.16	7.69	-1.63
CCC(CC)C(O)CNC(=O)Nc1cc(C)nn1C (configuration not stated)	-6.46	5.06	0.487	6.21	6.7	-1.9	5.16	-23.6	1.48	16.5	-6.04
Cn1cc(-c2csc(N3CCOCC3)n2)cn1	-3.35	1.39	-45.6	-2.23	1.26	2.21	0.702	1.08	15.8	28.2	-0.624
CN(C)CCO[C@@H]1CC[C@H]2[C@H]1OCCN2C(=O)CCc1ccccc1	-1.21	2.67	-7.4	-1.11	-2.7	-57.5	0.171	-1.39	0	2.5	-6.72
Cc1cnn(CC2CCCCN2Cc2nnc(-c3ccco3)o2)c1 (configuration not stated)	-5.16	13.5	-9.36	20.3	3.11	-5.61	13.3	7.01	8.37	18.5	-11.7
c1cnnc(N2CCCC(NCc3ccc(-n4ccnc4)cc3)C2)c1 (configuration not stated)	-1.81	2.6	5.74	12	-0.49	1.9	8.33	3.55	0.952	0	-13.3
O=S(=O)(Nc1cnn(C2CCOCC2)c1)c1ccc2c(c1)CCO2	-1.97	-2.6	-19.5	5.92	-0.296	-9.68	12	13	1.06	-1.28	-7.66
Cc1ccc2c(c1)c(CNC(=O)C1CCN(C(C)C)CC1)nn2C	2.34	5.41	-3.84	-0.447	-0.579	-2.38	12.9	-16.3	4.76	14.6	-3.28
CC(C)(C)c1noc(CN2CCN(C(=O)c3cccs3)CC2)n1	-2.39	10.4	4.2	-5.86	-4.68	4.27	10.3	19.4	7.77	14.6	-7.8
CC(C)Cc1noc(CN2CCC(NC(=O)c3cccs3)CC2)n1	-4.22	15.6	5.36	8.56	3.64	-8.28	19	3.93	6.45	16.1	-6.14
Cc1nccn1-c1cc(CNC(=O)CCC2CCCO2)ccn1 (configuration not stated)	-0.34	26.3	1.23	-7.85	3.08	1.8	18.9	3.69	8.37	28.4	-9.77
Cc1nccnc1CN1CCC2(CCCN(C3CCOCC3)C2=O)C1 (configuration not stated)	-2.05	-2.74	-4.08	1.19	2.98	-2.79	12.8	13.9	5.21	6.17	0.026
CC(C)c1ncc(CN2CCCC(CO)C2)cn1 (configuration not stated)	-1.56	1.35	11.1	9.9	-6.32	1.16	3.59	-1.15	1.07	1.3	-0.548
